This is a sample that favours compounds with a hit; in the whole collection about 2.8% have one here.
SNCA expr inhib: inhibitors of alpha-synuclein (SNCA) gene expression; Potency, µM (series often up to 57.2 µM), without a hit: top-dose activity change, negative = inhibition, most hits filed as inhibitors; AID 1671194; actives 0.17% (n = 140,000); HEK-293 SNCA-luciferase knock-in, luminescence, 24 h;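 further: potency means the concentration at half of the fitted maximal effect; plate controls were DMSO cells for no effect and cell-free wells for full effect; nearly all actives have a fitted effect of over 45% in size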
IP6K1 inh: IP6K1 kinase inhibition | activity change, % (series mostly up to about 58 µM) | actives 0.81% (n = 140,000) | IP6K1 kinase, ADP-Glo luminescence, 2 h; stronger effect = lower value | Q92551 | AID 1645851; in the data active means activity change below about -25%; further: on the % scale 0 is the no-effect control and ±100 the full control effect
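ADP-Glo luminescence measures ADP made by human IP6K1 during a 2 h RT reaction with ATP/IP6 (mix at 1.3 mM/130 uM); top library doses 57.5 and 19.1 uM final.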
KDM5B inhibitor: inhibitors of human KDM5B histone demethylase | Q9UGL1 | AID 1347165 | Potency, µM (doses to about 57.7 µM), hits mostly inhibitors | KDM5B demethylase, FDH-coupled NADH fluorescence (FDH is formaldehyde dehydrogenase) | actives 2.6% (n = 220,000); further: potency means the concentration at half of the fitted maximal effect; 0% is about no effect; nearly all actives have a fitted effect of over 70% in size
Target sequence (Q9UGL1 whole entry, looked up): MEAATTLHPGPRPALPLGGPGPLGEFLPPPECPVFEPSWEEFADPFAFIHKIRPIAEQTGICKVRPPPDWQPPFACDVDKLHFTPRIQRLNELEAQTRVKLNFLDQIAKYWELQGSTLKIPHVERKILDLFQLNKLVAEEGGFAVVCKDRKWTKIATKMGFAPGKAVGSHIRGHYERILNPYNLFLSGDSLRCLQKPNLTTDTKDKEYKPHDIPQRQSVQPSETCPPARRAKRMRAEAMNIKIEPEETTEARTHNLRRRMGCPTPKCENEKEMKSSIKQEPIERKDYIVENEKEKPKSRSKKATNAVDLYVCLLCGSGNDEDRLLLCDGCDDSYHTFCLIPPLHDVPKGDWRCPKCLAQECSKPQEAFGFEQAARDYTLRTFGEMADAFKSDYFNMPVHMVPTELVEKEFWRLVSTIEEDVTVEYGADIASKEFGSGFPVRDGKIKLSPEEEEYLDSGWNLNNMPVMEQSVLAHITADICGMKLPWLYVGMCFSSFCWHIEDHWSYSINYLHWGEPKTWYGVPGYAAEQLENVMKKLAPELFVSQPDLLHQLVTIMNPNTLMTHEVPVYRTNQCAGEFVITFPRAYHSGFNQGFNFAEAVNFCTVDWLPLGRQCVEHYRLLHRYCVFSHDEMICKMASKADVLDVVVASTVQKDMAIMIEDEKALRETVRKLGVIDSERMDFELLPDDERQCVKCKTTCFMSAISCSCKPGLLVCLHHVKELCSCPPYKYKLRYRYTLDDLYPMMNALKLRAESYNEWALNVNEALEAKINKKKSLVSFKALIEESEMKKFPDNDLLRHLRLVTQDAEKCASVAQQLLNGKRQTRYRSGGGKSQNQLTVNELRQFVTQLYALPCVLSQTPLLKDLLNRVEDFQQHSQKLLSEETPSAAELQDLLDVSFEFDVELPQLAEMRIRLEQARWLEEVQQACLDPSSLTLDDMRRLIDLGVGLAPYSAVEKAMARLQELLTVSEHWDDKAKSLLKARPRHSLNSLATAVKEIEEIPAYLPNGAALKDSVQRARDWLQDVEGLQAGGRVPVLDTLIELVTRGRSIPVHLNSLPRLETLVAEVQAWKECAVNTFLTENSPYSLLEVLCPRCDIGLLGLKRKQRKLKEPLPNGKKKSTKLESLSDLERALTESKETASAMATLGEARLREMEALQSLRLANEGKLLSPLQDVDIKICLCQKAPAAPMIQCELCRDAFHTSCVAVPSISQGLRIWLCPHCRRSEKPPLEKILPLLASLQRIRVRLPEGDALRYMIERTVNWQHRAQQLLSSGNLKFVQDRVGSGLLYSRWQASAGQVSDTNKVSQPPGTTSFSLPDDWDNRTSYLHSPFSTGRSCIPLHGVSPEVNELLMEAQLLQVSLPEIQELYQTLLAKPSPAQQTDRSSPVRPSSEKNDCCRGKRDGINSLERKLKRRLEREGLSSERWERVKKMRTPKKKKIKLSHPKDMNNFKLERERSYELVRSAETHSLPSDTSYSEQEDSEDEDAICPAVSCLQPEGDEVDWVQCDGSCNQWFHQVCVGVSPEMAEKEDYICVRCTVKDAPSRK
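Here, H3K4me3 peptide (12.5 µM in substrate mix) is demethylated by KDM5BΔAP, 200 nM final, after 10 min compound exposure. Formaldehyde product is coupled through FDH (0.25 U/mL in mix) to NADH fluorescence; 30-min ΔRFU feeds dose-response curves.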
HEK293 viab: cell viability loss counter-screen | HEK-293-SNCA-luc viability, GF-AFC fluorescence, 24 h | actives 0.12% (n = 150,000) | Potency, µM (highest dose often 57.1 µM), inactives show at the top dose activity change, negative = cytotoxicity, hits mostly cytotoxic;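 further: potency means the concentration at half of the fitted maximal effect; 0% = DMSO-treated cells and -100% = medium-only wells without cells; nearly all actives have a fitted effect of over 30% in size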
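HEK-293-SNCA-luc cells (1500/well) plated 24 h, then exposed 24 h to a dilution series; GF-AFC added 30 min at 37C, fluorescence 405/540 nm; normalised to medium-only and DMSO wells, Hill fit.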
Starred values were filed as active, the others as inactive; i = inactive; ? = inconclusive; / = not tested or not shown; ! = not confirmed by another sample; [ ] = remark or other dose. Unless noted, the call rests on the fitted dose curve; in most records, active means well fitted curve in the direction sought with a large enough effect; inconclusive means small, poorly fitted or top-dose-only effect, or another doubt; inactive means no such curve, though single readings can be large; an effect the other way counts as inactive or inconclusive.

SMILES	SNCA expr inhib	IP6K1 inh	KDM5B inhibitor	HEK293 viab
O=C(NCC1CCCO1)c1noc(-c2ccc[nH]c2=O)n1 (configuration not stated)	-18%	2	28µM*	5%
COc1ccc(Cl)cc1NC(=O)N1CCN(Cc2cc(=O)n3nc(-c4ccccc4)sc3n2)CC1	7%	37	i	4%
O=C(O)CCC(=O)N[C@H]1CCN2C(=O)c3cc(-c4ccc(Cl)cc4)ccc3NC(=O)[C@H]12	-22%[87.6 µM]	-12	32µM*	2%[87.6 µM]
c1ccc2c(-c3nc4ccncc4[nH]3)c[nH]c2c1	31%[87.6 µM]	14	40µM*!	-5%[87.6 µM]
COCCC(=O)N1CCCC(C(=O)N2CCN(c3ccccn3)CC2)CCNC(=O)CC1 (configuration not stated)	3%	-9	28µM*	-2%
COc1ccc(C(O)C(=O)N2CCC3(CCC(=O)N(C4CC4)C3)CC2)cc1 (configuration not stated)	10%	15	i	6%
COc1ccc(C(=O)N2CCCN(c3nnc4ccc(Cl)cn34)CC2)cn1	22%	13	22µM*	-12%
Cc1ccc(C)c(C(=O)NCc2nnc3c(-c4nc(C5CC5)no4)cccn23)c1	-7%	8	25µM*	4%
Cc1ccc(F)c(NC(=O)[C@@H]2COCC(=O)N2Cc2ccc(F)cc2)c1	?	-2	40µM*	4%
O=C(Nc1ccc(F)cc1)c1ccn2cncc2c1	18%[87.6 µM]	3	35µM*	-12%[87.6 µM]
Cc1cc(SCC(=O)N(C)CCC#N)nc2c(C)cccc12	/	/	i	/
CC1(c2noc(C3CC3)n2)CCN(C(=O)CCc2nc3ccc(Cl)cc3[nH]2)CC1	-28%	9	i	1%
Cc1ccc(C(=O)NCCn2ccn3nc(-c4ccc(C)c(C)c4)cc3c2=O)cc1	24%	-12	?	9%
CC(=O)N1CCCN(C(=O)C2CCN(c3nccc(Nc4ccc(C)cc4)n3)CC2)CC1	-14%	-1	/	0%[12.5 µM]
OC1(CN2CCCCC2)CCN(c2cccc(C(F)(F)F)n2)C1 (configuration not stated)	-3%	-4	28µM*	16%
O=C(c1nc(-c2cccc(C(F)(F)F)c2)c2cnccn12)N1CCCC1	-9%	11	32µM*	6%
O=C(C1CCCN1c1nc2ncccc2o1)N1CCOCC1 (configuration not stated)	8%[87.6 µM]	-5	28µM*	7%[87.6 µM]
COc1ccc(S(=O)(=O)N2CCCOC2CNC(=O)C(=O)NCCCN2CCOCC2)cc1C (configuration not stated)	/	/	i	/
O=C1Cc2c(-c3cccc(CO)c3)n[nH]c2CN1c1ccccc1	31%[87.6 µM]	15	i	-11%[87.6 µM]
CN1CCCN(S(=O)(=O)c2ccc(C(F)(F)F)cc2)c2ccccc21	-30%	0	14µM*	-2%
O=C1[C@H]2CN(Cc3ccc(F)c(Cl)c3)C[C@H]2C(=O)N1CCc1ccccc1	-13%	-24	13µM*	-18%
CCN1CCN(c2ccc(NC(=O)c3cccc(NC(=O)c4cccs4)c3)cc2)CC1	/	/	i	/
CCn1cc(CN2CCN(C(=O)CCc3ccccc3)CC2)ccc1=O	12%	-2	7.1µM*	9%
C=CCOc1ccc2c(=O)c(Oc3cc(C)cc(C)c3)coc2c1	/	/	i	/
Cc1ccccc1C(=O)N1CCc2nc3cc[nH]n3c(=O)c2C1	-6%	4	28µM*	-3%
SMILES	SNCA expr inhib	IP6K1 inh	KDM5B inhibitor	HEK293 viab
COc1ncccc1C(=O)N1CCc2onc(-c3cccc4ccccc34)c2C1	15%	-6	?	10%
CCC(c1cccs1)N1C(=O)[C@H]2CN(CCC(C)C)C[C@H]2C1=O (some centres not stated)	3.5µM*	1	i	?
CCOc1ccc(C(=O)Nc2ccc(O)c(-c3nc4ccccc4o3)c2)cc1Br	/	/	i	/
Cc1cccc2ncc(C(=O)NCc3cc4n(n3)CCCNC4)c(=O)n12	-9%	13	28µM*	-1%
CCN1CCc2[nH]cnc2C12CCN(C(=O)Cc1c[nH]c(=O)[nH]c1=O)CC2	17%	-13	?	4%
O=C1CC2(CCN(CC3CC3)CC2)Oc2ccccc21	?	9	32µM*	1%[87.6 µM]
CC(C)C[C@@H]1N[C@H](C(=O)NCc2ccc(F)cc2)Cc2c[nH]c3cccc1c23	?	-1	i	?
CCN(C)C(=O)CCc1c(C)nn(-c2ccccc2)c1Oc1ccccc1F	-2%	-6	14µM*	-3%
CCOc1ccccc1NC(=O)CN1C(=O)COc2ccc(S(=O)(=O)N3CCOCC3)cc21	14%	11	i	-3%
Cc1cc(C)c(CNC(=O)c2cc(-c3ccc(CN4CCOCC4)cc3)cc3c2cnn3C2CCCC2)c(=O)[nH]1	-15%	-12	/	-28%
O=C(CC1CCOC2(CCN(C(=O)c3cccc(F)c3)CC2)C1)NCc1ccncc1 (configuration not stated)	24%	6	i	1%
CCC1(CC)CCN(C(=O)CC2COc3ccc(C(=O)N(C)C)cc3N2C)C1 (configuration not stated)	-26%	11	i	-4%
CCc1noc(-c2ccn3c(CNC(=O)c4ccc(F)cc4)nnc3c2)n1	3%	0	13µM*	7%
CCn1ccc(C(=O)N2CCCC(CO)CCNC(=O)CC2)n1 (configuration not stated)	12%	-18	i	6%
CCOC(=O)N/N=C/c1cc(Cl)ccc1OCCCOc1ccc(Cl)cc1	/	/	i	/
Cc1ccc(-n2nc3n(c2=O)CCN(C(=O)c2ccc(Cl)nc2)C3)cc1	-14%	6	25µM*	-4%
CCN(CC)Cc1cnc2c(C(=O)NC3CCC3)cnn2c1	0%	-2	?	-1%
COc1ncc(-c2cccc(COc3ccc4c(cnn4CC[S+](C)(=O)[O-])c3)c2)cn1	38%[87.6 µM]	9	35µM*	-10%[87.6 µM]
O=C(c1cncs1)N1CCc2c(cc(-c3cccc(F)c3)c(=O)n2CCN2CCCCC2)C1	38%	16	28µM*	5%
CCn1cnnc1-c1nn(C)c2c1CN(C(=O)CCC1CCCC1)CC2	-20%	-11	22µM*	6%
CN(C)C[C@@H]1CN(c2ncccn2)C[C@H]1NC(=O)c1ccncc1	5%	21	25µM*	1%
COCCNC(=O)Cc1c[nH]c2ncc(-c3ccccc3C)cc12	0%[87.6 µM]	-18	?	1%[87.6 µM]
Cc1[nH]c2ccccc2c1C1c2ccccc2C(=O)N1CC(=O)N(C)C (configuration not stated)	/	/	i	/
COC[C@@H]1CN(c2cnccn2)C[C@H]1C(=O)NCc1ccccc1F	-6%	0	20µM*	?

Source: PubChem BioAssay (National Center for Advancing Translational Sciences (NCATS))
